# Screens as filed in PubChem BioAssay.
# TDP1 cell noCPT – qHTS for Inhibitors of human tyrosyl-DNA phosphodiesterase 1 (TDP1): qHTS in cells in absence of CPT | AID 686978, 2013 | Potency, µM (highest dose often 46.2 µM), for the others: at the highest dose activity change, negative = growth inhibition, most hits filed as inhibitors | DT40 Tdp1-/- hTDP1 cells, no CPT, ATP luminescence, 48 h | hit rate 15% among 420,000; note: potency is the fitted concentration of half-maximal effect; % is set by controls: 0 for no effect and ±100 for the full control effect; nearly all actives have a fitted effect of over 55% in size
#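 Readout: luminescence from CellTiter-Glo after 30 min in the dark at RT. Cells: DT40 Tdp1-/- with stable hTDP1, 400/well. Exposure: compounds alone, ≥48 hr, 37 °C.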
# HepG2 viability – qHTS for Inhibitors of TGF-b: Cytotox Counterscreen; HepG2 CAGA-GFP viability, ATP luminescence, 18 h; Potency, µM (titrated, usually from 46.1 µM), without a hit: at the top dose activity change, negative = cytotoxicity, most hits filed as cytotoxic; hit rate 0.76% among 410,000; AID 588856, 2011; note: potency is the fitted concentration of half-maximal effect
#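 CellTiter-Glo luminescence gave cytotoxicity after 18 hours at 37 degrees C. The cells were HepG2 CAGA-GFP in 1% FBS DMEM, stimulated with 500 pg/mL TGF-beta after compound addition. %Activity was normalised to no-cell wells (complete cell-killing) and DMSO (no toxicity), and curves were fitted and classified.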
# IL1B secr inh – qHTS for Inhibitors of Inflammasome Signaling: IL-1-beta AlphaLISA Primary Screen | THP-1 LPS/ATP IL-1B secretion, AlphaLISA, 16 h; active compounds read low | activity change, % at 57.5 µM | hit rate 4.7% among 360,000 | AID 743279, 2014; in the data active = activity change below about -50%; inconclusive = mostly about -30% to -49%; note: % is set by controls: 0 for no effect and ±100 for the full control effect
#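 THP-1 cells pretreated 1 hr with compounds (up to 57.5 uM final), then stimulated with LPS (250 ng/mL final) plus ATP (1.25 mM final); secreted IL-1B measured by AlphaLISA after 16 hr, decreased signal indicating inhibition.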
# DT40 TDP1 CPT – qHTS for Inhibitors of human tyrosyl-DNA phosphodiesterase 1 (TDP1): qHTS in cells in presence of CPT. chicken DT40 Tdp1-/-;hTDP1 cells + 20 nM CPT, ATP luminescence, 48 h. Potency, µM (doses to about 46.2 µM), inactives show at the top dose activity change, negative = growth inhibition, most hits filed as inhibitors. hit rate 12% among 420,000; note: potency is the fitted concentration of half-maximal effect; % is set by controls: 0 for no effect and ±100 for the full control effect; nearly all actives have a fitted effect of over 55% in size
#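 Chicken DT40 Tdp1-/- cells stably complemented with human TDP1 were seeded at 400 cells/well in medium containing 20 nM camptothecin, exposed to pin-transferred compounds, and grown at 37 °C for at least 48 hr. Viability was read as ATP luminescence.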
# TGFb SMAD3 inh – qHTS for Inhibitors of TGF-b. HepG2 CAGA-GFP TGF-b/SMAD3 reporter, GFP fluorescence, 18 h; TGF-beta stimulated, 500 pg/mL final. Potency, µM (series often up to 46.1 µM), for inactives: top-dose activity, negative = inhibition, most hits filed as inhibitors. hit rate 1.2% among 410,000; note: potency is the fitted concentration of half-maximal effect; % is set by controls: 0 for no effect and ±100 for the full control effect; nearly all actives have a fitted effect of over 65% in size
#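 HEPG2 CAGA-GFP, 1000 cells/well; 2 h settle, 37 C; cpd via pin tool; TGF-b 500 pg/mL final; 18 h, 37 C; GFP imaging ex488/em500-530; %Activity normalised to -TGF-b and +DMSO controls; CRC fit, curve class.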
# TDP1 inh – qHTS Assay for Inhibitors of Tyrosyl-DNA Phosphodiesterase (TDP1). Tyrosyl-DNA phosphodiesterase 1 (Homo sapiens), Q9NUW8. recombinant TDP1, AlphaScreen DNA substrate cleavage. Potency, µM (highest dose often 130 µM), for the others: at the top dose activity change, negative = inhibition, usual class: inhibitors. hit rate 0.28% among 350,000. AID 485290, 2010; note: potency is the fitted concentration of half-maximal effect; % is set by controls: 0 for no effect and ±100 for the full control effect; nearly all actives have a fitted effect of over 40% in size
# Target sequence (Q9NUW8 whole entry, looked up): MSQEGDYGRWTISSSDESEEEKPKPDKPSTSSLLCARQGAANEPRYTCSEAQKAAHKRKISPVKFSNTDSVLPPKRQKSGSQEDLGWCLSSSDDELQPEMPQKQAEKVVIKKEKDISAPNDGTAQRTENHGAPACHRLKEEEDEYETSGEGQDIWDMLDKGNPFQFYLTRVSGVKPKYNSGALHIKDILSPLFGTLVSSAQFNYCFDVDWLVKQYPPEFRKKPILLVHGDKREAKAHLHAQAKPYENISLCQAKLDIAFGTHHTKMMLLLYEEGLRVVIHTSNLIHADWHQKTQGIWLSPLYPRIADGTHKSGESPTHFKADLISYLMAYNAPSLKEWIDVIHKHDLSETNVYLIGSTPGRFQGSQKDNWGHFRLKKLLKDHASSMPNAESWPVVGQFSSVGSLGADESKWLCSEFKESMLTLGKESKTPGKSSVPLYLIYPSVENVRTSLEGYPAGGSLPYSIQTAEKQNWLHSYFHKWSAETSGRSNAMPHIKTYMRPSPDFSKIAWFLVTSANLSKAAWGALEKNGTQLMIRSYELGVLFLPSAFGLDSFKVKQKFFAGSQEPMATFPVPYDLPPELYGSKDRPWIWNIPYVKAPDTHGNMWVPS
#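 Compounds were preincubated with Tdp1 (1 nM final) for 15 min at room temperature before substrate (15 nM final) started a 5 min reaction; beads (10 ug/ml final) were then added for 10 min before AlphaScreen detection.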
# * marks the source's active call; other numbers are inactive results; ? = inconclusive; / = not tested or not shown; ! = not active in a repeat; [ ] = another dose, or the depositor's remark. Sampled rows, rich in hits. Any-hit rate of the full collection: about 19%. Unless noted, calls come from the whole dose curve; as a rule, active = well fitted curve in the direction sought with a large enough effect; inconclusive = small, poorly fitted or top-dose-only effect, or another doubt; inactive = no such curve, though single readings can be large; an effect the other way counts as inactive or inconclusive.
SMILES,TDP1 cell noCPT,HepG2 viability,IL1B secr inh,DT40 TDP1 CPT,TGFb SMAD3 inh,TDP1 inh
COc1cc2ccccc2cc1C(=O)Nc1ccc2oc(-c3ccccc3)nc2c1,16µM*,1%,/,16µM*,7%,5%[12.3 µM]
COc1cc(/C=N/N2C(=O)C3C4C=CC(CC4)C3C2=O)ccc1O (centres undefined),0%,-4%,56,-16%,0%,-3%
CC(=O)Nc1ccc(NC(=O)c2cnn(-c3ccccc3)c2C2CCN(C(=O)OC(C)(C)C)CC2)cc1,-22%,1%,/,-23%,15%,-2%
C#CCN(C[C@@H]1[C@@H](OC(=O)Nc2cccs2)[C@@H](OC(=O)Nc2cccs2)Cn2c(=O)ccc(=O)n21)S(=O)(=O)c1ccc(C)cc1,3.3µM*,5µM*,-107*,2.9µM*,5.6µM*,/
COc1ccc(S(=O)(=O)N2CCN(Cc3cc(=O)n4ccccc4n3)CC2)cc1,?,8%,19,-30%,3%,2%
CCCCNC(=O)C[C@@H]1C[C@@]2(C(=O)OC)CCCCC=C2N(CCc2ccc(OC)c(OC)c2)C1=O,23µM*,/,-13,?,/,/
CC(=O)N1c2c(cc(Br)cc2S(=O)(=O)N2CCN(c3ccccc3)CC2)CC1C (centres undefined),16µM*,-8%,/,23µM*,?,12%
Cc1ccc(C(=O)N/C(=C\c2ccc(Br)cc2)c2nc(=S)[nH][nH]2)cc1,?,13µM*,-79*,?,?,8%
CCOC(=O)N/N=C\c1ccc([N+](=O)[O-])s1,23µM*,-49%,-1,16µM*,22µM*,2%
COc1ccc(/C(O)=C/c2nc3ccc(C(=O)NCCc4cccc(C)c4)cc3[nH]c2=O)cc1OC,2.3µM*,11%,67,2.9µM*,?,3%
COc1ccc(CNC(=O)CN(C)S(=O)(=O)c2ccc3c(c2)c(=O)n(C)c(=O)n3C)cc1,16µM*!,0%,28,?,?,3%
CCCCc1c(-c2ccccc2OC)ncn1CCc1ccc(OC)cc1,23µM*,/,-79*,18µM*,/,/
CC(=O)OC[C@H]1O[C@@H](Sc2cccc3cccnc23)[C@H](OC(C)=O)[C@@H](OC(C)=O)[C@@H]1OC(C)=O,?,16%,-2,?,6%,1%
O=P(COCCOCP(=O)(c1ccccc1)c1ccccc1)(c1ccccc1)c1ccccc1,-19%,-12%,-9,0%,-12%,2%
O=C(CSc1nc(=O)n(CCN2CCOCC2)c2c1CCC2)Nc1ccccc1,1%,-6%,/,18%,-7%,3%
O=C(NN(c1ccccc1)c1ccccc1)c1ccc([N+](=O)[O-])o1,?,-97%,-93*,?,?,9%
CCc1nc2ccc(C(=O)NCCOc3ccc(OC)cc3)cn2c1N(C=O)Cc1ccc(OC)cc1,?,-18%,0,23µM*,-2%,/
CNc1nc(-c2ccc3c(c2)CCN3C(=O)c2ccc(F)cc2)cs1,?,10%,-7,?,1%,4%
Cn1c2ccccc2c2cc(/C=N/NC(=O)c3ccc(N)cc3)ccc21,18µM*,0%,?,?,-14%,6%
CCCCN(C)CCNC(=O)c1ccc(Cn2c(=S)[nH]c3ccc(Br)cc3c2=O)cc1,?,-39%,0,26µM*,11µM*,11%
NC[C@@H]1O[C@@H](O[C@H]2[C@H](O)[C@@H](O[C@@H]3O[C@@H](CO)[C@H](O)[C@@H](N)[C@@H]3O)[C@H](N)C[C@@H]2N)[C@@H](O)[C@H](O)[C@H]1O,/,/,/,/,/,1%
CCN1C(c2ccccc2)=C(c2ccccc2)S/C1=C/C=C1\SC(=S)N(C)C1=O,10µM*,-16%,-21,10µM*,-9%,5%
COc1ccc2c(c1)N(C)/C(=C/c1cccc[n+]1C)S2,0.01µM*,-37%,0,0.26µM*,-17%,/
COC(=O)C1=C(C(=O)OC)[C@]2([C@H]3CCCCN[C@@H](Cc4ccccc4)C(=O)N3Cc3ccccc3)C=C[C@H]1O2,6.5µM*,2%,-4,5.8µM*,?,4%
CCc1ccc2oc(C(=O)Nc3ccccc3C(=O)OC)cc(=O)c2c1,?,4%,/,-12%,6%,5%
SMILES,TDP1 cell noCPT,HepG2 viability,IL1B secr inh,DT40 TDP1 CPT,TGFb SMAD3 inh,TDP1 inh
O=[N+]([O-])c1ccc(C2CC(c3ccccc3)=Nc3ccccc3S2)cc1 (centres undefined),21µM*,-35%,-20,?,?,10%
Cc1ccc(/C=N/N=C2\SCC(=O)N2CC2CC2)cc1,-6%,-13%,-18,0%,-16%,1%
Cc1ccc(CNc2cc(-c3nn4c(C)nnc4s3)ccc2C)s1,?,-26%,16,?,32%,-7%
CCOC(=O)N1CCC(NC(=O)c2ccc3c(c2)N(C)CCS3)CC1,?,-2%,9,?,-29%,5%
O=C(NCCCN1CCN(c2cccc(Cl)c2)CC1)c1ccc2nc(Cc3ccccc3)oc2c1,15µM*,-44%,/,23µM*,?,9%
O=C(COc1ccc(Cl)cc1)OCc1cc(=O)n2nc(-c3cccs3)sc2n1,-17%,1%,/,-11%,0%,-1%
CCOC(=O)Cn1c(=O)cc(-c2ccccc2)c2c(C)nn(C)c21,?,-14%,/,?,-24%,-3%
Cc1cc(Cl)cc(Cl)c1OCCN1CCCC1,7%,-5%,-25,1%,-5%,/
CCCCC1CCC(C(=O)N2CC(=O)Nc3ccc(C)cc3C2c2ccc(F)cc2)CC1 (centres undefined),?,-23%,/,9.2µM*,0%,6%
CCCCCCCCCCCCN1[C@@H](CC(=O)O)c2cc(C(F)(F)F)ccc2S1(=O)=O,?,-70%,0,?,?,/
COc1ccc(/C=C2\SC(=N)N(c3nccs3)C2=O)cc1OC,5.8µM*,-10%,-1,13µM*,-25%,3%
Cc1ccc(-n2cc(C(=O)Oc3cccc(C)c3)c3ccccc3c2=O)cc1,-1%,4%,/,-4%,-9%,2%
Cc1ccc(-n2nc3c(N4CCC(C(=O)NC5CCC(C)CC5)CC4)nnc(C)c3c2C)cc1 (centres undefined),21µM*,-16%,/,15µM*,-27%,0%
O=C(Nc1ccc(F)c(Cl)c1)C1Cc2c(-c3cccc(F)c3)ccnc2O1 (centres undefined),?,-50%,?,?,?,/
CCCCN(C(=O)CSCC(=O)Nc1ccc(C)cc1)c1c(N)n(Cc2ccccc2)c(=O)[nH]c1=O,2%,-29%,15,0%,-1%,/
Cc1ccc(-n2nc3c(=O)n(CCCC(=O)NC(C)c4ccccc4)nc(C)c3c2C)cc1 (centres undefined),?,-31%,/,-23%,-10%,-3%
